# Assay results as given in PubChem BioAssay (Tox21).
# Inconclusive results are not listed. A number with no mark means an inactive call. Activity calls are given as the source filed them. Unless noted, calls follow the shape of the full dose curve.
# Test system: not listed separately
# Test: qHTS assay to identify small molecule agonists of the endoplasmic reticulum stress response signaling pathway - cell viability counter screen (AID 1159517);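 also: HeLa cells carrying an ER stress response element beta-lactamase reporter; % is scaled to controls: 0 for no effect and ±100 for the full control effect; nearly all actives have a fitted effect of over 50% in size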
# Details: ESRE-bla HeLa viability, CellTiter-Glo luminescence, 5 h; series mostly up to 61 µM; activity change, negative = cytotoxicity: at the top concentration
# Method in brief: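 Counter-screen wells were identical to the reporter wells. Cells were plated at 1,500 per well and dosed for 5 hr, then read for luminescence 30 min after CellTiter-Glo addition.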
row,SMILES,"activity change, negative = cytotoxicity"
1,COC(=O)C1=C(C)NC(C)=C(C(=O)OCCN2CCN(C(c3ccccc3)c3ccccc3)CC2)C1c1cccc([N+](=O)[O-])c1 (stereo unspecified),4.43%
2,O=C1C(c2[nH]c3ccc(S(=O)(=O)O)cc3c2O)=Nc2ccc(S(=O)(=O)O)cc21,-20.9%
3,CCO[C@@H]1O[C@H](C(COCc2ccccc2)OCc2ccccc2)[C@H](OCc2ccccc2)[C@H]1O (stereo partly specified),-1.67%
4,COc1ccc(-c2coc3cc(O)ccc3c2=O)cc1,-7.89%
5,NC(=S)NC(N)=S,-14.2%
6,CC(C)=CCC1=C(O)c2ccccc2C(=O)C1=O,-4.2%
7,Cc1ccc(O)c(O)c1,-25.6%
8,CCCc1ccc(OCC(=O)N2CCN(C(=O)COc3ccc(CCC)cc3OC)CC2)c(OC)c1,0.562%
9,COc1cc(S(=O)(=O)O)c(C)cc1N=Nc1c(O)ccc2cc(S(=O)(=O)O)ccc12,11.2%
10,CC1=Nc2ccccc2C1(C)C,-0.262%
11,CCCCCCCCCCCCOC(=O)c1ccc(O)cc1,-16.2% [at 78.8 µM]
12,COC1=C(OC)C(=O)C(CCCCCCCCCCO)=C(C)C1=O,-1.47%
13,CN(C)[C@@H](CCOc1cccc2ccccc12)c1ccccc1,-30%

# Test system: not listed separately
# Test: qHTS assay to identify small molecule antagonists of the retinoid-related orphan receptor gamma (ROR-gamma) signaling pathway - cell viability counter screen (AID 1159520; active = well fitted curve in the direction sought with a large enough effect in the repeat runs; an effect the other way counts as inactive or inconclusive; also: nearly all actives have a fitted effect of over 50% in size; also: potency is read from the fitted curve at half-maximal effect; as to activity, negative = cytotoxicity: % is scaled to controls: 0 for no effect and ±100 for the full control effect)
# Details: Tet-on RORgamma CHO cells viability, ATP luminescence, 16 h; series mostly up to 92.4 µM; activity, negative = cytotoxicity: at the top concentration
# Method in brief: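 Tet-on ROR gamma CHO cells were given compounds for 2 hr, then doxycycline hyclate at 1 uM final, and incubated 16 hr at 37 C. Viability was measured as ATP content by CellTiter-Glo luminescence.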
SMILES,"activity, negative = cytotoxicity",Potency
CCCC[P+](C)(CCCC)CCCC,-3.21%,–
CC[N+](CC)(CC)CCOC(=O)C(C1CCCC1)C1CCCC1,3.15% [at 42.5 µM],–
CC(CCc1ccccc1)NCC(O)c1ccc(O)c(C(N)=O)c1 (stereo unspecified),3.23%,–
O=C(O)c1cc(O)c2ccccc2c1O,–,17.2 µM (active)
O=C(O)c1cccc(C(F)(F)F)c1,-0.715%,–
CC(C)(C)CC(C)(C)c1ccc(Nc2ccc(C(C)(C)CC(C)(C)C)cc2)cc1,-0.0922% [at 8.39 µM],–
O=C(Oc1ccccc1)Oc1ccccc1,0.0631%,–
Cc1ccc(-c2ccccc2)cc1,-6.87%,–
CCCCNS(=O)(=O)c1ccc(C)cc1,-6.99%,–
Clc1sc(Cl)c(Cl)c1Cl,-2.14%,–
O=C(O)CCN(C1(C(=O)NO)CCCC1)S(=O)(=O)c1ccc(Oc2ccc(F)cc2)cc1,8.58%,–
O=[N+]([O-])c1cccc(C(F)(F)F)c1,1.85%,–
OCCN1CCN(CCCN2c3ccccc3Sc3ccc(C(F)(F)F)cc32)CC1,-19.6% [at 42.5 µM],–
COc1cc(/C=C/c2ccccc2)oc(=O)c1,0.0507%,–
CN(C)Cc1cc(C(C)(C)C)c(O)c(C(C)(C)C)c1,0.682%,–
O=c1[nH]c(=O)n([C@H]2C[C@H](O)[C@@H](CO)O2)cc1F,3.57% [at 42.5 µM],–
C=C(CC)C(=O)c1ccc(OCC(=O)O)c(Cl)c1Cl,–,inactive
Nc1ccc(Oc2ccc(Cl)cc2)cc1,-16.3%,–
CN(C)CCN1CCN(c2cccc(Cl)c2)C1=O,3.52% [at 42.5 µM],–
COC(=O)c1ccccc1OC,0.225%,–
O=C(O)O,0.616% [at 8.39 µM],–
O=C1CCc2cc(OCCCCc3nnnn3C3CCCCC3)ccc2N1,-5.88% [at 42.5 µM],–
CCC(C)[O-].CCC(C)[O-].CCOC(=O)/C=C(/C)[O-].[Al+3],-4.84%,–
CCc1oc2ccccc2c1C(=O)c1cc(I)c(O)c(I)c1,-17.1% [at 42.5 µM],–

# Target: Nuclear receptor ROR-gamma (Homo sapiens) (UniProt P51449)
# Test: qHTS assay to identify small molecule antagonists of the retinoid-related orphan receptor gamma (ROR-gamma) signaling pathway (AID 1159521; active = well fitted curve in the direction sought with a large enough effect in the repeat runs; an effect the other way counts as inactive or inconclusive; also: nearly all actives have a fitted effect of over 50% in size; also: potency is read from the fitted curve at half-maximal effect;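 as to activity change, negative = inhibition: CHO cells with doxycycline inducible ROR-gamma driving an RORE luciferase reporter; top concentration of the series differs between compounds; % is scaled to controls: 0 for no effect and ±100 for the full control effect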)
# Details: Tet-on RORgamma CHO cells, RORE-luciferase, 16 h; series mostly up to 92.4 µM; activity change, negative = inhibition: at the top concentration
# Method in brief: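 CHO cells expressing RORγ under a TET-on promoter, luciferase under RORE control. Dox 1 uM final, 16 h; compounds added 2 h prior. Luminescence decrease measured.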
SMILES,"activity change, negative = inhibition",Potency
CCCC[P+](C)(CCCC)CCCC,-4.79%,–
CC[N+](CC)(CC)CCOC(=O)C(C1CCCC1)C1CCCC1,10.6% [at 42.5 µM],–
CC(CCc1ccccc1)NCC(O)c1ccc(O)c(C(N)=O)c1 (stereo unspecified),-7.98%,–
O=C(O)c1cc(O)c2ccccc2c1O,–,13.7 µM (active)
NC(=S)NC(N)=S,-26.3%,–
CC(C)(C)CC(C)(C)c1ccc(Nc2ccc(C(C)(C)CC(C)(C)C)cc2)cc1,1.61% [at 8.39 µM],–
CC(C)=CCC1=C(O)c2ccccc2C(=O)C1=O,–,13.6 µM (active)
O=C(Oc1ccccc1)Oc1ccccc1,52%,–
Cc1ccc(-c2ccccc2)cc1,26.2%,–
CCCCNS(=O)(=O)c1ccc(C)cc1,-8.48%,–
Clc1sc(Cl)c(Cl)c1Cl,-0.721%,–
O=[N+]([O-])c1cccc(C(F)(F)F)c1,24.1%,–
COc1cc(/C=C/c2ccccc2)oc(=O)c1,131%,–
CN(C)Cc1cc(C(C)(C)C)c(O)c(C(C)(C)C)c1,-19.9%,–
O=c1[nH]c(=O)n([C@H]2C[C@H](O)[C@@H](CO)O2)cc1F,-11.1% [at 42.5 µM],–
CCCCCCCCCCCCOC(=O)c1ccc(O)cc1,-8.35%,–
Nc1ccc(Oc2ccc(Cl)cc2)cc1,-19.9%,–
CN(C)CCN1CCN(c2cccc(Cl)c2)C1=O,-0.951% [at 42.5 µM],–
COC(=O)c1ccccc1OC,17.1%,–
O=C(O)O,–,2.96 µM (active)
CNC(=O)c1ccccc1Sc1ccc2c(/C=C/c3ccccn3)n[nH]c2c1,24% [at 42.5 µM],–
O=C1CCc2cc(OCCCCc3nnnn3C3CCCCC3)ccc2N1,-27.9% [at 42.5 µM],–
COC1=C(OC)C(=O)C(CCCCCCCCCCO)=C(C)C1=O,–,18.8 µM (active)

# Test system: not listed separately
# Test: qHTS assay to identify small molecule agonists of the AP-1 signaling pathway - cell viability counter screen (AID 1159525); also: nearly all actives have a fitted effect of over 55% in size; also: potency is read from the fitted curve at half-maximal effect
# Details: ME-180 (cervical carcinoma) AP-1-bla cells viability, ATP luminescence, 5 h; series mostly up to 76.8 µM; viability change, negative = cytotoxic: at the top concentration
# Method in brief: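 AP-1-bla ME-180 cells in Opti-MEM with 0.5% dialyzed FBS, compound exposure 5 h at 37 C in 15-point titration. Viability read in the same wells as ATP content by CellTiter-Glo luminescence, normalised to tetra-n-octylammonium bromide and DMSO controls.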
SMILES,"viability change, negative = cytotoxic",Potency
COC(=O)C1=C(C)NC(C)=C(C(=O)OCCN2CCN(C(c3ccccc3)c3ccccc3)CC2)C1c1cccc([N+](=O)[O-])c1 (stereo unspecified),-6.78% [at 35.3 µM],–
CCCC[P+](C)(CCCC)CCCC,-15.1%,–
CC[N+](CC)(CC)CCOC(=O)C(C1CCCC1)C1CCCC1,7.88% [at 35.3 µM],–
O=C1C(c2[nH]c3ccc(S(=O)(=O)O)cc3c2O)=Nc2ccc(S(=O)(=O)O)cc21,-5.39%,–
CC(CCc1ccccc1)NCC(O)c1ccc(O)c(C(N)=O)c1 (stereo unspecified),2.98%,–
O=C(O)c1cc(O)c2ccccc2c1O,–,4.9 µM (active)
O=C(O)c1cccc(C(F)(F)F)c1,-2.48%,–
COc1ccc(-c2coc3cc(O)ccc3c2=O)cc1,0.508%,–
NC(=S)NC(N)=S,0.056%,–
CC(C)(C)CC(C)(C)c1ccc(Nc2ccc(C(C)(C)CC(C)(C)C)cc2)cc1,-3.55% [at 6.97 µM],–
CC(C)=CCC1=C(O)c2ccccc2C(=O)C1=O,-9.83%,–
O=C(Oc1ccccc1)Oc1ccccc1,-2.01%,–
Cc1ccc(-c2ccccc2)cc1,1.73%,–
CCCCNS(=O)(=O)c1ccc(C)cc1,-2.13%,–
Clc1sc(Cl)c(Cl)c1Cl,5.96%,–
Cc1ccc(O)c(O)c1,-11.9%,–
CCCc1ccc(OCC(=O)N2CCN(C(=O)COc3ccc(CCC)cc3OC)CC2)c(OC)c1,0.933% [at 35.3 µM],–
COc1cc(S(=O)(=O)O)c(C)cc1N=Nc1c(O)ccc2cc(S(=O)(=O)O)ccc12,-4.6%,–

SMILES,"viability change, negative = cytotoxic",Potency
O=C(O)CCN(C1(C(=O)NO)CCCC1)S(=O)(=O)c1ccc(Oc2ccc(F)cc2)cc1,-4.48%,–
O=[N+]([O-])c1cccc(C(F)(F)F)c1,11.4%,–
CC1=Nc2ccccc2C1(C)C,1.8%,–
OCCN1CCN(CCCN2c3ccccc3Sc3ccc(C(F)(F)F)cc32)CC1,-9.54% [at 35.3 µM],–
COc1cc(/C=C/c2ccccc2)oc(=O)c1,-0.422%,–
CN(C)Cc1cc(C(C)(C)C)c(O)c(C(C)(C)C)c1,0.844%,–
O=c1[nH]c(=O)n([C@H]2C[C@H](O)[C@@H](CO)O2)cc1F,5.91% [at 35.3 µM],–
C=C(CC)C(=O)c1ccc(OCC(=O)O)c(Cl)c1Cl,16% [at 35.3 µM],–
CCCCCCCCCCCCOC(=O)c1ccc(O)cc1,–,55.4 µM (active)
Nc1ccc(Oc2ccc(Cl)cc2)cc1,-22.2%,–
CCCCCCCC/C=C\CCCCCCCCN,-0.156% [at 35.3 µM],–
CN(C)CCN1CCN(c2cccc(Cl)c2)C1=O,0.133% [at 35.3 µM],–
COC(=O)c1ccccc1OC,6.97%,–
O=C(O)O,-29.9% [at 6.97 µM],–
CNC(=O)c1ccccc1Sc1ccc2c(/C=C/c3ccccn3)n[nH]c2c1,-12.6% [at 35.3 µM],–
O=C1CCc2cc(OCCCCc3nnnn3C3CCCCC3)ccc2N1,0.388% [at 35.3 µM],–
CCC(C)[O-].CCC(C)[O-].CCOC(=O)/C=C(/C)[O-].[Al+3],-3.07%,–
CCc1oc2ccccc2c1C(=O)c1cc(I)c(O)c(I)c1,-19.7% [at 35.3 µM],–
